# USP2a block – blocks human ubiquitin-specific protease USP2a. O75604. hit rate 0.01% among 330,000. Potency, µM (top dose mostly 38.3 µM), for inactives: top-dose activity change, negative = inhibition, actives largely listed as inhibitors. USP2 core, Ub-CHOP2 coupled fluorogenic reporter, 485/531;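 note: potency is the fitted concentration of half-maximal effect; plate controls were DMSO wells for no effect and full inhibition by NEM control for full effect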
#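 Deubiquitinase activity read as fluorescence (485/531 nm) after Ub-CHOP2 cleavage activates the enterokinase reporter on its substrate; USP2 core 10nM, Ub-CHOP2 and substrate 25nM each, 30min compound preincubation then 60min RT; data normalized to NEM, curves fitted.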
# USP1-UAF1 inh – blocks the human USP1/UAF1 deubiquitinase complex | O94782 | recombinant USP1/UAF1, Ub-Rhodamine cleavage fluorescence | Potency, µM (titrated, usually from 57.1 µM), for the others: at the highest dose activity change, negative = inhibition, usual class: inhibitors | hit rate 0.23% among 390,000 | AID 743255; note: potency is the fitted concentration of half-maximal effect; nearly all actives have a fitted effect of over 60% in size
#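 Step one: compound is pinned into 1nM USP1/UAF1 in HEPES pH 7.8 buffer with TCEP. Step two: 15 min room-temperature incubation. Step three: Ub-Rho (150nM final) starts cleavage, tracked by fluorescence over six one-minute reads.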
# PI5P4K alpha inh – inhibitors of human PI5P4K alpha; max response, %; PI5P4Kalpha enzyme, ADP-Glo luminescence, 60 min; stronger effect = lower value; hit rate 1.2% among 330,000; P48426; AID 652105; active = max response of -50% or lower; inconclusive = between -30% and -50%; inactive = -30% or higher; note: value at the top dose of about 77 µM
# Target sequence (P48426 whole entry, looked up): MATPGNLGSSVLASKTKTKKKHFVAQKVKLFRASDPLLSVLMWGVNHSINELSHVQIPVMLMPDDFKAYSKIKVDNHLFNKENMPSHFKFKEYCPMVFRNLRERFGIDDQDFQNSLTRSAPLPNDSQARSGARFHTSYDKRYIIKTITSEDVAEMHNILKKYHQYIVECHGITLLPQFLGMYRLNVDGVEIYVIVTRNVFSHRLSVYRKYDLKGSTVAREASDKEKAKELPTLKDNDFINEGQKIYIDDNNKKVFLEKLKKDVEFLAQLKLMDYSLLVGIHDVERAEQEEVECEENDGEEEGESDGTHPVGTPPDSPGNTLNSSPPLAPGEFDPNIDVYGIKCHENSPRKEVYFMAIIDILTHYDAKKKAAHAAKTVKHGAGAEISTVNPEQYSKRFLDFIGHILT
#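 Luminescence from ADP-Glo served as readout of PI5P4Kalpha activity in a qHTS format. Reaction: enzyme, substrate, compound, ATP at 5 microM final, 60 min at RT.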
# WRN helicase inh – blocks human WRN helicase. WRN helicase unwinding, fluorescent forked duplex, kinetic. Potency, µM (titrated, usually from 114 µM), for inactives: at the top dose activity change, negative = inhibition, most hits filed as inhibitors. hit rate 0.46% among 360,000. AID 651768; note: potency is the fitted concentration of half-maximal effect; nearly all actives have a fitted effect of over 55% in size
#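 WRN at 20 nM final was preincubated with compound for 15 min at room temperature; reaction started with 100 nM forked duplex oligonucleotide carrying fluorophore and quencher plus 2 mM ATP (final). Unwinding followed kinetically by red fluorescence (ex 525/em 598 nm).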
# PLK1 PBD block – blocks phosphopeptide binding to human PLK1 polo-box domain; P53350; Plk1 PBD binding of FITC phosphopeptide, fluorescence polarization; Potency, µM, for inactives: max response, negative = inhibition, hits mostly inhibitors; hit rate 2.8% among 360,000; AID 720504; note: potency is the fitted concentration of half-maximal effect; series mostly up to about 57 µM; nearly all actives have a fitted effect of over 65% in size
# * = called active by the depositor; ? = inconclusive; nt = no result given; [ ] = remark or other dose. Hits are enriched below; roughly 3.3% of the tested compounds scored in any of these assays. Unless noted, calls come from the whole dose curve; as a rule, active = well fitted curve in the direction sought with a large enough effect; inconclusive = small, poorly fitted or top-dose-only effect, or another doubt; inactive = no such curve, though single readings can be large; an effect the other way counts as inactive or inconclusive. Unless noted, % is set by controls: 0 for no effect and ±100 for the full control effect.
SMILES,USP2a block,USP1-UAF1 inh,PI5P4K alpha inh,WRN helicase inh,PLK1 PBD block
Cc1cc(C)nc(OC(C(=O)O)C(OCCc2ccccc2)(c2ccc(F)cc2)c2ccc(F)cc2)n1 (stereo unspecified),-1%,-25%,3,3%,?
CCOCC(=O)Nc1nnc(Cc2ccc(OC)c(OC)c2)s1,7%,-1%,-2,-8%,27µM*
Cc1cc(-c2ccc(C)c(S(=O)(=O)Nc3ccccc3C(F)(F)F)c2)on1,nt,-24%,nt,nt,nt
O=C(c1ccc2c(c1)OCO2)[C@@H]1[C@@H]2C(=O)N(C3CCCCC3)C(=O)[C@@H]2C2c3ccccc3C=CN21 (stereo partly specified),-11%,?,-1,-10%,-10%
S=C(c1ccc(Cl)cc1)N1CCN(Cc2ccccc2)CC1,-6%,-18%,0,0%,-16%
O=C(CSc1nc2ccccc2s1)N/N=C/c1ccc(C(=O)O)cc1,3%,5%,-11,2%,-18%
COc1cc([C@H]2Oc3cc([C@H]4Oc5cc(O)cc(O)c5C(=O)[C@@H]4O)ccc3O[C@@H]2CO)ccc1O,-1%,-21%,-27,-7%,-2%
O=C(/C=C/Sc1ccccc1)c1ccccc1,1%,-24%,nt,?,13µM*
CCOc1ccc(NC(=O)CN2CCN(C3CCCCC3)C(=O)C2=O)cc1,nt,-3%,nt,nt,nt
Clc1ccc(Cc2nn3c(Cn4nnc5ccccc54)nnc3s2)cc1,0%,-14%,nt,-1%,27µM*
CC(=O)Nc1ccc(S(=O)(=O)NCC(=O)NNC(=O)c2csc(N3CCOCC3)n2)cc1,3%,-20%,-1,-4%,21µM*
Cc1ccc(S(=O)(=O)N2CCOCC2)cc1C(=O)O,-1%,3%,nt,1%,-5%
CCCCN=C1NN=C(c2ccc(C)c(C)c2)CS1,-3%,-9%,-15,-2%[57.1 µM],11µM*
Cn1c(=O)c2[nH]c(-c3ccccc3)c(O)c2n(C)c1=O,28%,-2%,-26,-35%[57.1 µM],27µM*
O=c1cc(-c2ccccc2)[nH]n1-c1ccc([N+](=O)[O-])cc1,0%,-25%,nt,-24%,21µM*
COCC(C)n1c(SCC(=O)N2CCCCC2)nc2ccccc2c1=O (stereo unspecified),-1%,-6%,-15,2%,24µM*
Cn1nccc1/C=C(/C#N)S(=O)(=O)c1ccccc1,1%,-13%,?,-5%,11µM*
CCc1ccc(-n2nnc(-c3nc(-c4ccc(C)cc4)no3)c2N)cc1,nt,-11%,nt,nt,nt
COc1ccc([C@H]2CC(=O)C=C(c3cccc(Br)c3)C2)cc1,-1%,-6%,6,3%,-3%
Cc1ccccc1N1C(=O)c2sc3nc4c(c(=O)n3c2C1=O)CCC4,3%,-11%,nt,?,8.4µM*
CCSc1ncc(/C=N/Nc2ccccc2)n1C,-1%,-10%,-20,5%,7.5µM*
CCc1ccc(NC(=O)CN2C(=O)C3(SCC(=O)N3c3ccccc3)c3ccccc32)cc1 (stereo unspecified),nt,-12%,nt,nt,nt
CC1C(=O)OC2C1CCC1(C)CCC(=O)C(C)C21 (stereo unspecified),0%,-9%,-16,3%,30µM*
Cc1cc(N2O[C@]34C=C[C@]25C[C@@H](O)CC[C@]5(C)C3CC[C@]2(C)[C@@H]([C@H](C)/C=C/[C@H](C)C(C)C)CC[C@H]24)no1 (stereo partly specified),0%,-19%,-3,5%,24µM*
COc1ccccc1NS(=O)(=O)c1cccc(-n2c(O)c(C=Nc3ccccc3C(=O)O)c3ccccc3c2=O)c1,1%,?,-69*,50µM*,30µM*
SMILES,USP2a block,USP1-UAF1 inh,PI5P4K alpha inh,WRN helicase inh,PLK1 PBD block
CC(=O)c1ccc(NC(=O)CSc2ccsc2[N+](=O)[O-])cc1,1%,-3%,-81*,?,-19%
COc1ccc(/C=N/N2C(=O)CSC2=S)cc1Br,2%,19%,-78*,-18%,5%
N#Cc1c(NC(=O)c2cccnc2)sc2c1CCC2,6%,-18%,-18,-15%,-20%
Cc1nn(-c2ccc3nnc(C)n3n2)c(C)c1CCC(=O)Nc1ccc(OC(F)(F)F)cc1,nt,19%,nt,nt,nt
O=C(O)CCC(=O)c1ccc2c(c1)OCCO2,3%,-25%,-7,5%,0%
COc1ccc(N2CCC(CNC(=S)Nc3c(C)cc(C)cc3C)C2)cc1 (stereo unspecified),0%,-21%,4,-8%,12µM*
CCN(CC)c1ccc(-c2nc(-c3ccco3)no2)cc1[N+](=O)[O-],nt,-13%,nt,nt,nt

# Screening data (PubChem)
